Bioassay records deposited in PubChem by National Center for Advancing Translational Sciences (NCATS).
IL-1B inflam inh = inhibitors of inflammasome signaling (IL-1 beta secretion); hit rate 4.7% among 360,000; activity change, % at 57.5 µM; THP-1 LPS/ATP IL-1B secretion, AlphaLISA, 16 h; stronger effect = lower value; in the data active = activity change below about -50%; inconclusive = mostly about -30% to -49%
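THP-1 cells pretreated 1 hr with compounds (up to 57.5 uM final), then stimulated with LPS (250 ng/mL final) plus ATP (1.25 mM final); secreted IL-1B measured by AlphaLISA after 16 hr, decreased signal indicating inhibition.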
TDP1 inh = TDP1 (human) enzyme inhibition. Q9NUW8. recombinant TDP1, AlphaScreen DNA substrate cleavage. Potency, µM (highest dose often 130 µM), for the others: at the top dose activity change, negative = inhibition, usual class: inhibitors. hit rate 0.28% among 350,000. AID 485290; note: potency is the fitted concentration of half-maximal effect; nearly all actives have a fitted effect of over 40% in size
Target sequence (Q9NUW8 whole entry, looked up): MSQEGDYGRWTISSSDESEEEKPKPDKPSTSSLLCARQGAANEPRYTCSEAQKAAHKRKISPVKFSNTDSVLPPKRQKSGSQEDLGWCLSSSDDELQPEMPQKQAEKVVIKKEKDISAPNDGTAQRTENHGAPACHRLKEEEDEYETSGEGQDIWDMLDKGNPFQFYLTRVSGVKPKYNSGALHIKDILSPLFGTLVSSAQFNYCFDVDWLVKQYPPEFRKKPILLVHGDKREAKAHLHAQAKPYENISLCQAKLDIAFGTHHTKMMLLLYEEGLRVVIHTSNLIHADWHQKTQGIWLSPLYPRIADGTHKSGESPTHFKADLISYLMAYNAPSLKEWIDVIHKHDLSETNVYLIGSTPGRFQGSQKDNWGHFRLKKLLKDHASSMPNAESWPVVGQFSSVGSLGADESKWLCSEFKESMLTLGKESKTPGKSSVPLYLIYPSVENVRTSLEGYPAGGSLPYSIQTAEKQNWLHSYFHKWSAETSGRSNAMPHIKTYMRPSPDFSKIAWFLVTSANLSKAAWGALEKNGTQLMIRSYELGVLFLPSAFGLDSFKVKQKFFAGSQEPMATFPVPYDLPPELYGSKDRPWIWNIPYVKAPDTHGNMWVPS
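Enzyme-compound mixtures sat 15 min at room temperature, followed by a 5 min reaction with 15 nM final substrate and 10 min with AlphaScreen beads. Recombinant human Tdp1 was used at 1 nM final.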
Six1-Eya2 inh = inhibitors of human Six1/Eya2 interaction | Q15475+O00167 | AlphaScreen GST-Six1/His-Eya2 binding, biochemical; stronger effect = lower value | activity change, % (test concentration not listed) | hit rate 0.56% among 360,000 | AID 651725; in the data active = activity change below about -65%; inconclusive = mostly about -30% to -63%
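AlphaScreen luminescence read after one hour at 37 °C in darkness. Pin-transferred compounds met GST-Six1 and His-Eya2 protein (5X stock 250 nM/500 nM) plus glutathione donor and Ni-chelate acceptor beads (5X, 50 ug/mL).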
CtBP-E1A blk = CtBP/E1A binding inhibition; AlphaScreen GST-E1A/His-CtBP binding, 1536-well; stronger effect = lower value; activity change, % (test concentration not listed); hit rate 0.49% among 340,000; AID 651724; in the data active = activity change below about -65%; inconclusive = mostly about -30% to -63%
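Homogeneous bead-based format: GST-tagged E1A captured on glutathione donor beads, His-tagged CtBP on nickel acceptor beads; compounds precede bead addition by 2 h at 37 °C.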
DT40 TDP1 CPT = growth inhibition of DT40 Tdp1-/-;hTDP1 cells with camptothecin (screen for TDP1 inhibitors); hit rate 12% among 420,000; chicken DT40 Tdp1-/-;hTDP1 cells + 20 nM CPT, ATP luminescence, 48 h; Potency, µM (top dose mostly 46.2 µM), for the others: at the highest dose activity change, negative = growth inhibition, most hits filed as inhibitors; note: potency is the fitted concentration of half-maximal effect; nearly all actives have a fitted effect of over 55% in size
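Chicken DT40 Tdp1-/- cells complemented with human TDP1, 400 cells/well, exposed to compounds plus 20 nM camptothecin for at least 48 h at 37 C; viability read as ATP content by CellTiter-Glo luminescence.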
DT40 TDP1 no CPT = qHTS for Inhibitors of human tyrosyl-DNA phosphodiesterase 1 (TDP1): qHTS in cells in absence of CPT. DT40 Tdp1-/- hTDP1 cells, no CPT, ATP luminescence, 48 h. Potency, µM (highest dose often 46.2 µM), for the others: at the highest dose activity change, negative = growth inhibition, actives largely listed as inhibitors. hit rate 15% among 420,000. AID 686978, 2013; note: potency is the fitted concentration of half-maximal effect; nearly all actives have a fitted effect of over 55% in size
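Seeded 400 DT40-hTDP1 cells/well (vehicle DMSO, no 20 nM CPT); pinned compounds; ≥48 hr at 37 °C; CellTiter-Glo luminescence as viability measure.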
* marks the source's active call; other numbers are inactive results; ? = inconclusive; . = no result shown; [ ] = remark or other dose. This is a sample that favours compounds with a hit; in the whole collection about 18% have one here. Unless noted, calls come from the whole dose curve; as a rule, active = well fitted curve in the direction sought with a large enough effect; inconclusive = small, poorly fitted or top-dose-only effect, or another doubt; inactive = no such curve, though single readings can be large; an effect the other way counts as inactive or inconclusive. % is set by controls: 0 for no effect and ±100 for the full control effect.

SMILES	IL-1B inflam inh	TDP1 inh	Six1-Eya2 inh	CtBP-E1A blk	DT40 TDP1 CPT	DT40 TDP1 no CPT
COc1cccc(N2CCN(C(=O)c3cc4c(=O)n(Cc5cccnc5)ccc4nc3C)CC2)c1	.	2%	.	.	-11%	-24%
Cc1cccc(C)c1Nc1c(-c2ccsc2)nc2ncccn12	4	1%	-6	13	15µM*	?
CCSc1ncc(Cl)c(C(=O)N2CCN(c3ccccc3OC)CC2)n1	.	9%	.	.	3.3µM*	4.1µM*
COc1cccc(Nc2ncc3nc(-c4cc(F)cc(F)c4)c(=O)n(CCC#N)c3n2)c1	.	.	.	.	12µM*	16µM*
NC(=O)c1c(NC(=O)COC(=O)c2ccc(O)c(Cl)c2)sc2c1CCCC2	55	-6%	-25	-10	26µM*	?
Cc1c(C(=O)NN2CCOCC2)oc2c1ccc1ccccc12	-71*	2%	-4	-11	-16%	?
O=C(c1sccc1Cl)N1CCN(Cc2ccc3c(c2)OCO3)CC1	-81*	-1%	-8	7	3%	?
CCOc1ccccc1NC(=O)c1ccccc1-c1ccccc1	34	-8%	5	16	?	23µM*
O=C(c1ccc2c(c1)N(Cc1ccccc1F)C(=O)c1ccccc1S2)N1CCOCC1	-5	.	0	.	-1%	-8%
CCOc1ccc(/C=C/c2nc(C#N)c(N(C)C)o2)cc1	.	0%	.	.	16µM*	15µM*
CC(=O)N1CCCc2cc(S(=O)(=O)N(CC(C)C)CC(C)C)ccc21	0	0%	4	3	26µM*	?
CN1/C(=C\C(=O)C[n+]2ccc(C(=O)c3ccccc3)cc2)C(C)(C)c2ccccc21	-19	-10%	-10	.	0.82µM*	1.2µM*
CCN(CCn1cccn1)C(=O)CC1C(=O)NCCN1Cc1cc(OC)cc(OC)c1 (centres undefined)	-22	.	2	-20	-35%	7%
CCOc1cc(/C=C/C(=O)c2ccc3c(c2)OCCO3)ccc1OCC(=O)N(C)C	-104*	9%	4	1	-95%	23µM*
COc1cc(NC(=O)CCc2c(C)nn(-c3ccc(N4CCCCC4)nn3)c2C)cc(OC)c1OC	.	3%	.	.	21µM*	?
CCN(CC)C(=O)C1=C(C)N(Cc2ccc(C(C)(C)C)cc2)C(=O)C(CC(=O)NCc2cccs2)C1 (centres undefined)	?	.	-1	-2	23µM*	23µM*
CCCCN(CCCC)CC(O)Cn1cc(/C=C/C(=O)c2ccccc2)c2ccccc21 (centres undefined)	.	-5%	.	.	10µM*	10µM*
CC(C)Oc1ccc(C(=O)Nc2ccc([N+](=O)[O-])cc2)cc1	-12	-5%	-3	.	?	-25%
CCOC(=O)c1[nH]c(C)c(/C(O)=C2\C(=O)C(=O)N(CCCN(C)C)C2c2ccncc2)c1C (centres undefined)	.	7%	.	.	.	.
Cc1cccc(-c2ccc3c(c2)C2CC3CCN2)c1 (centres undefined)	0	.	5	-1	21µM*	15µM*
O=C(NCc1ccccc1Cl)c1csc([C@@H]2O[C@H](CO)[C@H](O)[C@H](O)[C@H]2O)n1	0	.	3	2	-18%	-20%
Cc1c(CN(C)C(=O)c2cc(-c3ccccc3)nc3ccc(Br)cc23)cnn1C	.	-1%	.	.	21µM*	10µM*
N#C/C(=C\c1cc([N+](=O)[O-])c(N2CCCCC2)cc1N1CCCCC1)c1nn(-c2ccccc2)c(N)c1C#N	28	6%	-5	-2	?	?
COC(=O)c1[nH]c2ccc(F)cc2c1NC(=O)CCN1CCN(Cc2ccc3c(c2)OCO3)CC1	-1	4%	-9	-4	16µM*	21µM*
O=[N+]([O-])c1ccc(NCc2ccncc2)cc1	4	.	2	0	?	-18%
SMILES	IL-1B inflam inh	TDP1 inh	Six1-Eya2 inh	CtBP-E1A blk	DT40 TDP1 CPT	DT40 TDP1 no CPT
CCC1(C2=CCCCC2)C(=O)NC(=O)N=C1N (centres undefined)	25	.	7	5	-14%	-13%
Cc1nc(-c2ccc(NS(C)(=O)=O)cc2)cs1	-15	5%	6	-3	-2%	-2%
Oc1cccc(CCC2CCCCN2Cc2cn[nH]c2-c2ccc3c(c2)OCO3)c1 (centres undefined)	-7	6%	-4	-7	4%	-6%
CC(=O)c1ccc(NC(=O)C2CCN(S(=O)(=O)c3ccc4c(c3)CCCN4C(=O)C3CCC3)CC2)cc1	.	3%	.	.	12µM*	?
CCn1c(C(=O)N2CCC(C(=O)NCCCOC)CC2)cc2sccc21	.	7%	.	.	-21%	-12%
CCOC(=O)c1c(N)sc2c1CCC(CC)C2 (centres undefined)	-13	6%	-8	-9	1%	-16%
O=c1c2[nH]c3cccc(Cl)c3c2ncn1Cc1ccco1	8	3%	-4	0	-1%	-5%
N#Cc1ccc(COC(=O)CN2C(=O)NC3(CCCC3)C2=O)cc1	-5	1%	9	2	-15%	-23%
CC(C)[C@H](NC(N)=O)C(=O)Nc1ccc(Oc2ccccc2)cc1	.	3%	-3	6	0%	-4%
C=CCc1c(C)nc2nc(SCC(=O)Nc3cccc(Cl)c3)nn2c1C	.	8%	.	.	21µM*	-92%
CCOc1ccc(/C=C/c2nc(C#N)c(NCCc3ccccc3)o2)cc1	.	2%	.	.	1.3µM*	1.2µM*
COc1cc(NC(=O)C2CCN(S(=O)(=O)Cc3ccccc3)CC2)c(OC)cc1Cl	.	9%	.	.	1%	-14%
Cc1ccc(-n2ncc3c(N4CCN(c5ccccc5)CC4)ncnc32)cc1C	.	5%	.	.	?	13µM*
CCOc1ccccc1C(=O)Nc1cc2c(cc1C)n(C)c(=O)c(=O)n2C	.	5%	.	.	?	?
Nc1ccc(Oc2ccc(N)c([N+](=O)[O-])c2)cc1[N+](=O)[O-]	-26	.	0	-5	0%	?
Cc1cc(C)c(C)c(OCC(=O)N2CCOCC2)c1	2	1%	-5	2	-3%	0%
O=C(Nc1ncn[nH]1)c1cc(S(=O)(=O)Nc2cccc(C(F)(F)F)c2)ccc1Cl	21	1%	-8	-4	1%	12%
O=C1/C(=C/c2cccnc2)SC(=S)N1Cc1ccco1	-97*	.	-21	-5	23µM*	21µM*
